What all share (test): DAPPL (digital affinity profiling via proximity ligation, sequencing); 10 mM Tris-HCl pH 7.5, 50 mM NaCl, 1 mM DTT, 4% glycerol, room temperature, 30 min; GST-TFs on glutathione beads, 16-mer random dsDNA library, 0.1% formaldehyde crosslink after washing; high values mean tight binding
Holding throughout (details): protein: recombinant; tags: N-terminal GST; dsDNA, one strand shown

One assay addresses T1, ERF (Homo sapiens, UniProt P50548 1-548).
T1 sequence: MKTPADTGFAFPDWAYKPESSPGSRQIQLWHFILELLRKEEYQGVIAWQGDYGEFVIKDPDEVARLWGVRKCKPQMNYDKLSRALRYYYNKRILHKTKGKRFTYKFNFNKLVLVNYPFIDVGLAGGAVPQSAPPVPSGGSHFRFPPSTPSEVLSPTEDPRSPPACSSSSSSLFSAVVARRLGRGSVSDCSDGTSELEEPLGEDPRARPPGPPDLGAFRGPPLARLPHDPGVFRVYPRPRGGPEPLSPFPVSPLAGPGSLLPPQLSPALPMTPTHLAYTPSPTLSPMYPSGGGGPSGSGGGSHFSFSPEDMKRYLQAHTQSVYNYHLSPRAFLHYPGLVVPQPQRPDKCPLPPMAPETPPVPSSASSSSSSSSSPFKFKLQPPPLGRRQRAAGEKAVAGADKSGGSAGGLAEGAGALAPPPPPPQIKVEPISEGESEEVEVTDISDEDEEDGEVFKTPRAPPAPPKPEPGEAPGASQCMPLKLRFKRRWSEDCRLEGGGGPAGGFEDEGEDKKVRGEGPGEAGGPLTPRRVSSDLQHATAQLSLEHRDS
The method, boiled down:
(§1)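 A tag-only sample was pooled with DNA-barcoded human transcription factors that had been expressed in yeast as GST fusions and captured on glutathione beads. The pools were incubated for 30 min at room temperature with 200 nmole of a random double-stranded 16-mer DNA library in Tris/NaCl/DTT/glycerol buffer, then washed, crosslinked with 0.1% formaldehyde, proximity-ligated (BsaI/T4 ligase, 1 h, 37 °C), PCR-amplified and sequenced on an Illumina NextSeq500. Binding signal is each hexamer's read frequency for a factor divided by its frequency for the tag-only sample.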

The target of a further assay is T2, ETV3L (Homo sapiens, UniProt Q6ZN32 1-361).
T2 sequence: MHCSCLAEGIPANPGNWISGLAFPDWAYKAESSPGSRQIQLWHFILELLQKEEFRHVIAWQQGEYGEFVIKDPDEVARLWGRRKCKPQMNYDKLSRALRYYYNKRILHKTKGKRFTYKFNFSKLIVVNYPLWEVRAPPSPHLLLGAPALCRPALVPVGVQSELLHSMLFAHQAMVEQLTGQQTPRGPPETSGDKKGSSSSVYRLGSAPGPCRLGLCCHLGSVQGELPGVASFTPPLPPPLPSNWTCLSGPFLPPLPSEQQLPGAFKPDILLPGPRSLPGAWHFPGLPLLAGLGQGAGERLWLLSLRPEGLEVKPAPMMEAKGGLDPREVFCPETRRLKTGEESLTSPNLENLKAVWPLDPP
The method, boiled down:
as §1

A further assay addresses T3, ETS2 (Homo sapiens, UniProt P15036 1-469).
T3 sequence: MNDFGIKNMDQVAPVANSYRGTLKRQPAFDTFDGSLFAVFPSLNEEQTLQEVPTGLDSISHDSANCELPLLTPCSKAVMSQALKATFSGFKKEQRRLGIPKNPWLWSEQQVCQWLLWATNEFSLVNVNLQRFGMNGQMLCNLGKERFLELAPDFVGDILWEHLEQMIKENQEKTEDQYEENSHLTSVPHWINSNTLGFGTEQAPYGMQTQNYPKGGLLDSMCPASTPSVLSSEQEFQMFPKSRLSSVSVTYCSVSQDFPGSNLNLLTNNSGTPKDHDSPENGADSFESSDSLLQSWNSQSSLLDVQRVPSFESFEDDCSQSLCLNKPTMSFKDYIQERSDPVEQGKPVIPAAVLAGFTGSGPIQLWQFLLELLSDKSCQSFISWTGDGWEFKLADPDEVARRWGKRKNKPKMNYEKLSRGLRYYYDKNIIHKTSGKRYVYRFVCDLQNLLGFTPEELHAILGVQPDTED
The method, boiled down:
as §1

The target in a further assay is T4, SPDEF (Homo sapiens, UniProt O95238 1-335).
T4 sequence: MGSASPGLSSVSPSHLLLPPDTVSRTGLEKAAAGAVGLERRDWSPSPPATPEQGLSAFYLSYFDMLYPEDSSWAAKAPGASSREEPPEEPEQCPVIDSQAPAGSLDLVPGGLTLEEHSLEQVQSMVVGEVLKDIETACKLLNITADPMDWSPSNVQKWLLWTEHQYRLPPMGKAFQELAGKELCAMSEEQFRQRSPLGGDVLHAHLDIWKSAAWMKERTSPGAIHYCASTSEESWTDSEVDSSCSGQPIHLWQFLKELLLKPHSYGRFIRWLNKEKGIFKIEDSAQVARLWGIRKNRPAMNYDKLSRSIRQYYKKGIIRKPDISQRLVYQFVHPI
The method, boiled down:
as §1

In the next assay the target is T5, ETV7 (Homo sapiens, UniProt Q9Y603 1-341).
T5 sequence: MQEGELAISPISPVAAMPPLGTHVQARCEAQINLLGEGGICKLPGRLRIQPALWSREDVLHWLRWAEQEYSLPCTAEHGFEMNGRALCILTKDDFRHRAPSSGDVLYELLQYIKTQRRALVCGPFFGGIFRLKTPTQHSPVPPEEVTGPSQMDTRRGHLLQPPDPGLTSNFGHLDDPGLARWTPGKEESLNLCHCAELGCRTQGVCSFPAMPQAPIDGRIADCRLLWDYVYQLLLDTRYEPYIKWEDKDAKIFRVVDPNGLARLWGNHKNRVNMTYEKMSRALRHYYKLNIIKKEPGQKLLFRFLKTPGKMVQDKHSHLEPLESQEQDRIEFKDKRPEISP
The method, boiled down: as §1

The next assay addresses T6, ELF5 (Homo sapiens, UniProt Q9UKW6-2 1-255).
T6 sequence: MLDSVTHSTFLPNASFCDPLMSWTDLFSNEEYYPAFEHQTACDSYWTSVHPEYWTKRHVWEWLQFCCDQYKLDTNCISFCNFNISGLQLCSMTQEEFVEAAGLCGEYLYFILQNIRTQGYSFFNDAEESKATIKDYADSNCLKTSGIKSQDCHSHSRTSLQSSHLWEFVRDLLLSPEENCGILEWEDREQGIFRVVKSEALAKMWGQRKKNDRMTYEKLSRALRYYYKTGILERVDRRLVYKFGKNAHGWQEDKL
The method, boiled down: as §1

A further assay has as its target T7, ETV3 (Homo sapiens, UniProt P41162-2 1-143).
T7 sequence: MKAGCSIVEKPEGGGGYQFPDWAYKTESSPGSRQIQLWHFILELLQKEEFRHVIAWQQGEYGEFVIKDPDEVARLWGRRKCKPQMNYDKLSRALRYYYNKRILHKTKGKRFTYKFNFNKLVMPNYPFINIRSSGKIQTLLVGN
The gist of the method:
as §1

Another assay has as its target ETV6 (Homo sapiens, UniProt P41212 1-452). The method, boiled down:
as §1

Sequence of ETV6 (P41212 whole entry): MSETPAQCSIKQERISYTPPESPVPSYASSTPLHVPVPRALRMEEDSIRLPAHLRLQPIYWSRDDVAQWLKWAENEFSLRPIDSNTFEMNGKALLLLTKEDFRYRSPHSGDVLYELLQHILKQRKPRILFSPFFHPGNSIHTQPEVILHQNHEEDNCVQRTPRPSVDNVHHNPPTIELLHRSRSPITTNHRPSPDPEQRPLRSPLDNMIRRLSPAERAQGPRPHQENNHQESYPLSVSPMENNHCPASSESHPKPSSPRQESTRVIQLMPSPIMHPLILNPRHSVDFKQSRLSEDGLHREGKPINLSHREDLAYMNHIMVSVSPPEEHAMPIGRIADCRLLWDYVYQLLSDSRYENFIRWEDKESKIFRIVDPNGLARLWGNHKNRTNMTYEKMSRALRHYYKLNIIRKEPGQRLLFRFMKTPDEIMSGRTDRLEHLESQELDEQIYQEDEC

Consider GTGTTT, for which the binding signal was 1.12 fold enrichment (6-mer frequency, TF over GST control) with ERF; 1.18 fold enrichment (6-mer frequency, TF over GST control) with ETV3L; 1.19 fold enrichment (6-mer frequency, TF over GST control) with ETS2; 1.22 fold enrichment (6-mer frequency, TF over GST control) with SPDEF; 1.2 fold enrichment (6-mer frequency, TF over GST control) in the assay with ETV7; 1.23 fold enrichment (6-mer frequency, TF over GST control) with ELF5. Besides, the binding signal is 1.15 fold enrichment (6-mer frequency, TF over GST control) with ETV3 and 1.2 fold enrichment (6-mer frequency, TF over GST control) with ETV6.

With CTTACA, the binding signal in the assay with ERF is 1.34 fold enrichment (6-mer frequency, TF over GST control); with ETV3L it was 1.26 fold enrichment (6-mer frequency, TF over GST control); in the assay with ETS2, 1.14 fold enrichment (6-mer frequency, TF over GST control); with SPDEF, 1.34 fold enrichment (6-mer frequency, TF over GST control); with ETV7, 1.23 fold enrichment (6-mer frequency, TF over GST control); with ELF5 it was 1.35 fold enrichment (6-mer frequency, TF over GST control). The binding signal with ETV3 is 1.29 fold enrichment (6-mer frequency, TF over GST control); with ETV6 it was 1.24 fold enrichment (6-mer frequency, TF over GST control).

CCTCGC: the binding signal in the assay with ERF was 1.31 fold enrichment (6-mer frequency, TF over GST control); with ETV3L it was 1.53 fold enrichment (6-mer frequency, TF over GST control); with ETS2, 1.41 fold enrichment (6-mer frequency, TF over GST control); with SPDEF, 1.42 fold enrichment (6-mer frequency, TF over GST control); with ETV7, 1.48 fold enrichment (6-mer frequency, TF over GST control); in the assay with ELF5, 1.41 fold enrichment (6-mer frequency, TF over GST control). Moreover, the binding signal with ETV3 is 1.45 fold enrichment (6-mer frequency, TF over GST control); in the assay with ETV6, 1.25 fold enrichment (6-mer frequency, TF over GST control).

For the sequence TTTGGT, the binding signal in the assay with ERF was 1.49 fold enrichment (6-mer frequency, TF over GST control); with ETV3L it was 1.36 fold enrichment (6-mer frequency, TF over GST control); with ETS2, 1.43 fold enrichment (6-mer frequency, TF over GST control); with SPDEF, 1.28 fold enrichment (6-mer frequency, TF over GST control); in the assay with ETV7, 1.45 fold enrichment (6-mer frequency, TF over GST control); in the assay with ELF5, 1.4 fold enrichment (6-mer frequency, TF over GST control). Besides, the binding signal with ETV3 was 1.39 fold enrichment (6-mer frequency, TF over GST control); with ETV6, 1.36 fold enrichment (6-mer frequency, TF over GST control).

For ACAAAC, the binding signal in the assay with ERF was 1.11 fold enrichment (6-mer frequency, TF over GST control); in the assay with ETV3L it was 1.08 fold enrichment (6-mer frequency, TF over GST control); with ETS2, 1.22 fold enrichment (6-mer frequency, TF over GST control); with SPDEF, 1.15 fold enrichment (6-mer frequency, TF over GST control); in the assay with ETV7, 1.11 fold enrichment (6-mer frequency, TF over GST control); with ELF5, 1.12 fold enrichment (6-mer frequency, TF over GST control). The binding signal is 1.09 fold enrichment (6-mer frequency, TF over GST control) in the assay with ETV3 and 1.15 fold enrichment (6-mer frequency, TF over GST control) in the assay with ETV6.

Consider GCTACA, for which the binding signal was 1.2 fold enrichment (6-mer frequency, TF over GST control) with ERF; 1.29 fold enrichment (6-mer frequency, TF over GST control) with ETV3L; 1.17 fold enrichment (6-mer frequency, TF over GST control) with ETS2; 1.25 fold enrichment (6-mer frequency, TF over GST control) with SPDEF; 1.18 fold enrichment (6-mer frequency, TF over GST control) with ETV7; 1.19 fold enrichment (6-mer frequency, TF over GST control) with ELF5. Also, the binding signal in the assay with ETV3 was 1.17 fold enrichment (6-mer frequency, TF over GST control); with ETV6 it was 1.17 fold enrichment (6-mer frequency, TF over GST control).

The record behind these values is PMC7862700, “An all-to-all approach to the identification of sequence-specific readers for epigenetic DNA modifications on cytosine”.
